Screening results as filed in PubChem.
LRH-1 inv ag = NR5A2 inverse agonism in reporter assay; O00482; hit rate 0.13% among 360,000; inhibition, % at 3.6 µM; HEK293T StAR-luciferase reporter, LRH-1 transfected, 24 h;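 active means inhibition above the mean inhibition of all tested compounds plus 3 SD, cut at about 73% in these data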
COUP-TFII inh = inhibitors of human COUP-TFII (NR2F2) | P24468 | HEK293T NGFI-A luciferase reporter, luminescence | inhibition, % at 8.6 µM | hit rate 0.7% among 370,000 | AID 686940;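 active means inhibition above a per-plate cutoff, mean inhibition of test wells between control levels plus 3 SD, cut at about 38% in these data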;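 further: cells cotransfected with COUP-TFII expression vector driving the NGFI-A reporter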
NCOA3 inh = human NCOA3 inhibition. hit rate 0.17% among 360,000. AID 588352. inhibition, % at 3.6 µM. Q9Y6Q9. HEK293 GAL4-SRC3 luciferase reporter, luminescence;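 active means inhibition above a per-campaign cutoff, the mean of all compounds plus 3 SD, cut at about 60% in these data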;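 further: higher means less SRC3-driven luciferase light from the GAL4 reporter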
SRC2 inh = human SRC2 (NCOA2) inhibition; Q15596; AID 651957; inhibition, % at 9 µM; hit rate 0.17% among 370,000; HEK293 GAL4-SRC2 luciferase reporter, luminescence;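 active means inhibition above the mean inhibition of all tested compounds plus 3 SD, set per campaign, cut at about 52% in these data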
SRC1 inh = inhibitors of human steroid receptor coactivator 1 (SRC1); Q15788; HEK293 GAL4-SRC1 luciferase reporter, luminescence; inhibition, % at 3.6 µM; hit rate 0.12% among 360,000;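 active means inhibition above the campaign mean plus 3 SD, with each screening campaign given its own cutoff, cut at about 60% in these data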
Gli-Sufu antag = Gli-Sufu pathway antagonism; Sufu-KO-LIGHT fibroblasts, Gli luciferase reporter luminescence; inhibition, % at 5 µM; hit rate 0.74% among 340,000;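 active means inhibition above about 55%, limit read from the data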
VP16 Luc counter = counter-screen for COUP-TFII antagonists: inhibitors of VP16; HEK293 Gal4-VP16 luciferase reporter, luminescence; shares compounds with COUP-TFII inh; inhibition, % at 8.5 µM; hit rate 25% among 2,500; in the data active means inhibition above about 13%
NR2F2 inh conf = COUP-TFII (NR2F2) inhibition, confirmation assay | shares compounds with COUP-TFII inh | HEK293 NGFI-A luciferase reporter, luminescence | inhibition, % at 8.5 µM | hit rate 45% among 2,500;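 active means mean inhibition over three repeats above a set limit taken from the earlier primary screen, cut at about 38% in these data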
Hits are given with their value; . = inactive; / = no result given. Only some compounds are listed: those with a hit (about 1.3% of all), similar ones and a draw of the others.

SMILES	LRH-1 inv ag	COUP-TFII inh	NCOA3 inh	SRC2 inh	SRC1 inh	Gli-Sufu antag	VP16 Luc counter	NR2F2 inh conf
O=c1[nH]cnc2nn(C3OC(CO)C(O)C3O)nc12 (centres undefined)	/	.	/	.	/	/	/	/
COc1cc2c(c(OC)c1OC)-c1ccc(OC)c(=O)cc1C(NC(=O)c1ccccc1)CC2 (centres undefined)	.	.	.	.	.	.	/	/
CC(=O)c1cccc(NC(=O)C2Cc3c(-c4cccc(C(C)=O)c4)ccnc3O2)c1 (centres undefined)	.	48	.	.	.	/	.	.
CSc1ccc(CN2CCN(Cc3ccc([N+](=O)[O-])cc3)CC2)cc1	.	51.3	.	.	.	.	.	46.1
Cc1cccc(Nc2nc(NCc3ccco3)c3ccccc3n2)c1	.	63	.	.	.	82	.	48
CCOc1ccc(S(=O)(=O)Nc2ccc(C(=O)N3CCCC3)cc2)cc1	.	.	.	.	.	.	/	/
CCOc1ccc(OCC)c(NC(=O)C2CCCN2S(=O)(=O)c2cccc3cccnc23)c1 (centres undefined)	.	40	.	.	.	.	.	.
CC(=O)OC12CCCN(C1)/C(=C/c1ccccc1)C2 (centres undefined)	/	.	/	.	/	/	/	/
Cc1ccc(/C=N/Nc2ccc(C(=O)O)cc2)s1	.	41	.	.	.	.	.	.
Cc1cc(C(=O)CSc2ccc(F)cc2)cc(C)c1OC(=S)N(C)C	.	73	.	.	63	.	57	85
COc1cccc(C(=O)N/N=C(/CCC(=O)O)c2ccccc2)c1	.	.	.	.	.	.	/	/
O=c1cc(-c2ccc(O)cc2)oc2c1ccc1ccccc12	.	.	.	.	.	.	/	/
O=C(CSc1nnnn1C1CCCCC1)Nc1ccccc1F	.	.	.	.	.	.	/	/
O=C(CCc1ccccc1)N[C@H]1[C@@H](OC(=O)c2cnccn2)CCC[C@]12C(=O)N(Cc1ccccc1)c1ccccc12	/	.	/	.	/	/	/	/
CCOc1ccc(-n2c(SCC(=O)Nc3ccc(OCc4ccccc4)cc3)nnc2-c2ccc(Cl)cc2)cc1	/	.	/	.	/	/	/	/
NC(=S)NN=C1c2cc(OCCN3CCOCC3)ccc2-c2ccc(OCCN3CCOCC3)cc21	75.1	68.3	.	.	72.5	.	.	80.2
COc1ccc(/C=C2\CC/C(=C\c3ccc(OC)c(OC)c3)C2=O)cc1OC	.	51	.	65	.	.	32	50
CCN(CC)S(=O)(=O)c1cccc(C(=O)Nc2nc3cc4c(cc3s2)OCCO4)c1	.	58	.	.	.	.	.	.
Cc1ccc2nc(NC(=O)C3CCN(S(=O)(=O)c4cccs4)CC3)sc2c1	.	56.8	.	.	.	.	.	.
CCc1ccccc1NC(=O)Cn1cccc1C1=NC(c2ccccc2)CO1 (centres undefined)	.	.	.	.	.	.	/	/
CC(=O)OCC(=O)Nc1ccc([N+](=O)[O-])cc1Cl	.	.	.	.	.	.	/	/
OC(c1ccc(-c2ccccc2)cc1)c1ncc(-c2ccccc2)[nH]1 (centres undefined)	.	56.5	.	.	.	/	.	.
CC[C@H](C)[C@@H]1NC(=O)[C@@H](CC(C)C)NC(=O)[C@H](C(C)C)NC(=O)[C@H]2CSSC[C@H](NC1=O)C(=O)N2	103	106	95	94	96	/	96	112
CC(=O)N1C[C@@H](c2c[nH]c3ccccc23)C=C[C@H]1C(=O)NS(=O)(=O)c1ccc(C)cc1	/	.	/	.	/	/	/	/
Cc1cc(N2CCN(C(=O)Oc3ccc(-c4ccccc4)cn3)CC2)c2ccccc2n1	/	87	/	.	/	/	.	38
SMILES	LRH-1 inv ag	COUP-TFII inh	NCOA3 inh	SRC2 inh	SRC1 inh	Gli-Sufu antag	VP16 Luc counter	NR2F2 inh conf
Cc1cc(N2CCNC[C@H]2C)ccc1N1CCN(Cc2ccccc2)[C@H](C)C1	/	.	/	.	/	/	/	/
O=C(OCc1ccc(CSc2nnc(-c3cccc4ccccc34)o2)cc1)c1ccc(F)cc1	/	.	/	/	/	/	/	/
COc1cccc(CN(C)C(=O)CNC(=O)c2ccc(-c3ccccc3)cc2)c1OC	.	58	.	.	.	.	.	47
COc1cccc(NC(=S)N(Cc2cccc(Br)c2)CC2CCC(C(=O)O)CC2)c1 (centres undefined)	.	39	.	.	.	.	.	.
COc1cccc(NS(=O)(=O)c2ccc3c(c2)N(C(C)=O)CCS3)c1	.	.	.	.	.	.	/	/
CCN(CC)c1ccc(C(=O)NNC(=O)CCl)cc1	.	.	.	.	.	.	/	/
CC(=O)CCSc1ncnc2sc(-c3ccccc3)cc12	.	.	.	.	.	.	/	/
CC(=O)CC1c2ccccc2C=C(c2ccsc2)N1c1ccc(-c2cccs2)cc1 (centres undefined)	.	45.7	/	.	/	/	.	.
CCOc1ccc(N(CC(=O)Nc2c(C)n(C)n(-c3ccccc3)c2=O)S(=O)(=O)c2ccc(C)c(C)c2)cc1	/	.	/	.	/	/	/	/
CCCCCn1c(=O)[nH]c2cc(C(=O)N3CCN(Cc4ccc5c(c4)OCO5)CC3)ccc2c1=O	.	58.2	.	.	.	57.4	.	64.4
Cc1c(P(=S)(c2ccccc2)c2ccccc2)[n+]2ccccc2n1C/C=C/c1ccccc1	.	38	.	.	.	/	.	.
CCOC(=O)[C@@]12CCCC=C1N(CCc1ccc(Cl)cc1)C(=O)[C@H]2CC(=O)NCCc1ccccc1OC	/	.	/	.	/	/	/	/
Cc1ccccc1CN1CCCCC(NC(=O)c2ccc(F)cc2F)C1=O (centres undefined)	/	.	/	.	/	/	/	/
CC(C)CNc1cccc2c1S(=O)(=O)N(Cc1cn(Cc3cccc(F)c3)nn1)Cc1ccccc1O2	/	.	/	.	/	/	/	/
O=C(CNS(=O)(=O)c1ccc(Br)s1)N1CCN(c2ccccn2)CC1	/	.	/	.	/	/	/	/
O=C(NC(NNc1ccc([N+](=O)[O-])cc1)(C(F)(F)F)C(F)(F)F)c1ccccc1Cl	.	.	.	.	.	.	/	/
CC(=O)c1ccc(OCC(=O)Nc2cccc(S(=O)(=O)N3CCCC3)c2)cc1	.	42.8	.	.	.	.	.	.
O=C1CCC[C@H]2C[C@H](NCc3ccccc3Cl)CC[C@]23CCCN13	/	.	/	/	/	/	/	/
O=C(COC(=O)CCN1C(=O)/C(=C\C=C\c2ccccc2)SC1=S)Nc1cc(F)ccc1F	.	42	.	.	.	.	53	64
O=C(Nc1cc(Sc2ccccn2)cc([N+](=O)[O-])c1)c1cccc(F)c1	.	42	.	.	.	.	.	.
Oc1ccc(CCNc2ncnc3ccc(Cl)cc23)cc1	.	80	.	.	64	61	.	64
CC(O)CC(=O)OC[C@]12CC[C@H]3[C@@](C)(CC[C@H]4C(C)(C)CCC[C@]34C)[C@@H]1CC(C1=CC(=O)OC1O)O2 (some centres undefined)	78	87	.	.	.	/	52	72
CN(C)C(=O)c1cccc(-c2ccc3nncn3c2)c1	.	.	.	.	.	/	/	/
O=c1[nH]c(=O)n(C2CC(O)C(CO)O2)cc1I (centres undefined)	.	.	.	.	.	.	/	/
